The list is not random: actives were taken first. Their share in the collection is about 21%.
DT40 TDP1 CPT = growth inhibition of DT40 Tdp1-/-;hTDP1 cells with camptothecin (screen for TDP1 inhibitors); chicken DT40 Tdp1-/-;hTDP1 cells + 20 nM CPT, ATP luminescence, 48 h; Potency, µM (top dose mostly 46.2 µM), actives largely listed as inhibitors; actives 12% (n = 420,000); AID 686979; also: nearly all actives have a fitted effect of over 55% in size
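Chicken DT40 Tdp1-/- cells stably complemented with human TDP1 were seeded at 400 cells/well in medium containing 20 nM camptothecin, exposed to pin-transferred compounds, and grown at 37 °C for at least 48 hr. Viability was read as ATP luminescence.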
ClpP mod = qHTS Assay for Activators of ClpP | Potency, µM (doses to about 57.5 µM) | purified B. subtilis ClpP, FRET peptide cleavage, 20 min | ATP-dependent Clp protease proteolytic subunit (Bacillus subtilis (strain 168)), P80244 | actives 1.9% (n = 340,000); active = well fitted falling curve with a large enough effect; inconclusive = small, poorly fitted or top-dose-only effect; inactive = no such curve, though single readings can be large or run the other way; also: the source files actives as falling curves though it sought activators and does not explain the sign; nearly all actives have a fitted effect of over 65% in size
Target sequence (P80244 whole entry, looked up): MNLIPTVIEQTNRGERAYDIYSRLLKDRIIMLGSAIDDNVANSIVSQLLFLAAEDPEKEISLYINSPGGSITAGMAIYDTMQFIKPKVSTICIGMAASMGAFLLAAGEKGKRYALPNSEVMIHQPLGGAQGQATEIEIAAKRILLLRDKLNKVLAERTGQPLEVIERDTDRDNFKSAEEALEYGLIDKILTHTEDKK
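Purified B. subtilis ClpP, 10 microg/mL final in Tris/HCl pH8 with KCl, BSA, glycerol and Tween-20, cleaved an Abz/nitrotyrosine-quenched decapeptide. Fluorescence (ex 320, em 430) was read at 0 and 20 min at room temperature. Delta was normalized to 5.8 microM ADEP and DMSO/no-enzyme controls.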
D3 antag = D3 dopamine receptor (human) antagonism. actives 2.5% (n = 360,000). max response, negative = inhibition, %. P35462. D3R cells, DiscoveRx beta-arrestin luminescence, antagonist mode; stronger effect = lower value; in the data active = max response below about -50%; inconclusive = no clear call, values can overlap the other calls
Target sequence (P35462 whole entry, looked up): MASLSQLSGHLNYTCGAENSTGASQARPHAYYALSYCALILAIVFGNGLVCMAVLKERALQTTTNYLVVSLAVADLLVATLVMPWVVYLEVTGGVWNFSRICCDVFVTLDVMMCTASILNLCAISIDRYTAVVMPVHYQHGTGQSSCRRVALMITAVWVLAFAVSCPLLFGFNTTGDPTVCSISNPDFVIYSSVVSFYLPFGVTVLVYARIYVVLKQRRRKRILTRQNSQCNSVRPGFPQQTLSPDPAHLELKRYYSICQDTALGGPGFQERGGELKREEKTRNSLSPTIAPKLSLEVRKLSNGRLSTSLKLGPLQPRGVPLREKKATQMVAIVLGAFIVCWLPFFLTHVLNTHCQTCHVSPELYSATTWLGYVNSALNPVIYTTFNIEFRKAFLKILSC
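Cells plated overnight at 1500 cells/well, then exposed to library compounds with dopamine controls for 90 minutes at 37 degrees C. DiscoveRx reagent added for 30–60 minutes at room temperature; luminescence read, quantitative HTS format.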
DT40 TDP1 no CPT = qHTS for Inhibitors of human tyrosyl-DNA phosphodiesterase 1 (TDP1): qHTS in cells in absence of CPT. DT40 Tdp1-/- hTDP1 cells, no CPT, ATP luminescence, 48 h. Potency, µM (top dose mostly 46.2 µM), hits mostly inhibitors. actives 15% (n = 420,000); also: nearly all actives have a fitted effect of over 55% in size
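Readout: luminescence from CellTiter-Glo after 30 min in the dark at RT. Cells: DT40 Tdp1-/- with stable hTDP1, 400/well. Exposure: compounds alone, ≥48 hr, 37 °C.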
DRD3 agonist = activates the human D3 dopamine receptor | actives 0.58% (n = 410,000) | P35462 | max activation, % | D3R DiscoveRx beta-arrestin cells, luminescence, 90 min; in the data active = max activation above about 30%
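Agonist-mode cell screen: cells plated at 1500/well and incubated overnight at 37 °C, then exposed to library compounds for 90 min at 37 °C. Detection reagent was added for 30–60 min at room temperature, and luminescence was read.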
IL-1B inflam inh = inflammasome signaling inhibition, IL-1 beta readout; THP-1 LPS/ATP IL-1B secretion, AlphaLISA, 16 h; stronger effect = lower value; activity change, % at 57.5 µM; actives 4.7% (n = 360,000); AID 743279; in the data active = activity change below about -50%; inconclusive = mostly about -30% to -49%
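THP-1 cells pretreated 1 hr with compounds (up to 57.5 uM final), then stimulated with LPS (250 ng/mL final) plus ATP (1.25 mM final); secreted IL-1B measured by AlphaLISA after 16 hr, decreased signal indicating inhibition.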
A number is an active result. Unless noted, calls follow the shape of the dose curve; as a rule, active = well fitted inhibition curve with a large enough effect; inconclusive = small, poorly fitted or top-dose-only effect; inactive = flat fitted curve, though single readings scatter.

Results for CCOC(=O)c1c2ccc(OCC(=O)N/N=C/c3ccc(C)cc3)cc2n2ccccc12 ?
DT40 TDP1 CPT: inconclusive; ClpP mod: inactive; D3 antag: inactive; DT40 TDP1 no CPT: 18µM; DRD3 agonist: inactive; IL-1B inflam inh: inactive

What do the screens show for `CCOC(=O)c1c(CSc2ccc(C)cc2)n(C)c2cc(Br)c(O)c(CN(C)C)c12`?
DT40 TDP1 CPT: inconclusive; ClpP mod: inactive; D3 antag: inactive; DT40 TDP1 no CPT: 8.2µM; DRD3 agonist: inactive; IL-1B inflam inh: inactive

How did COc1ccc(CN(C)C(=O)c2cc(-c3ccccc3)nc3ccc(C)cc23)c(OC)c1OC do in these assays?
DT40 TDP1 CPT: 18µM; ClpP mod: inactive; D3 antag: inactive; DT40 TDP1 no CPT: 16µM; DRD3 agonist: inactive; IL-1B inflam inh: -64

What do the screens show for `COc1cc(OC)cc(C(=O)N[C@H](C(=O)OCc2cc(=O)oc3cc(C)ccc23)C(C)C)c1`?
DT40 TDP1 CPT: inconclusive; ClpP mod: inactive; D3 antag: inactive; DT40 TDP1 no CPT: inconclusive; DRD3 agonist: inactive; IL-1B inflam inh: inactive

How did COc1ccc(CNC(=O)CSc2nnc(NC(=O)c3ccccc3F)s2)cc1 do in these assays?
DT40 TDP1 CPT: inactive; D3 antag: inactive; DT40 TDP1 no CPT: inconclusive; DRD3 agonist: inactive; IL-1B inflam inh: inactive

Results for CN(C)CCNC(=O)c1ccccc1-c1ccccc1 ?
DT40 TDP1 CPT: inactive; ClpP mod: inactive; D3 antag: inactive; DT40 TDP1 no CPT: inactive; DRD3 agonist: inactive; IL-1B inflam inh: inactive

How did O=C(CCc1ccccc1)N1CCN(c2ccccc2F)CC1 do in these assays?
DT40 TDP1 CPT: inactive; ClpP mod: inactive; D3 antag: inactive; DT40 TDP1 no CPT: inactive; DRD3 agonist: inactive; IL-1B inflam inh: inactive

How did CC(=O)Nc1ccc(C(=O)CSc2nnc(-c3ccccc3F)n2CCc2ccccc2)cc1 do in these assays?
DT40 TDP1 CPT: inconclusive; ClpP mod: inactive; D3 antag: inactive; DT40 TDP1 no CPT: 13µM; DRD3 agonist: inactive; IL-1B inflam inh: inactive

How did Cc1ccc(OCC(=O)NNC(=O)Nc2ccc(Cl)cc2)c(Br)c1 do in these assays?
DT40 TDP1 CPT: inactive; D3 antag: inactive; DT40 TDP1 no CPT: inactive; DRD3 agonist: inactive; IL-1B inflam inh: inactive

What do the screens show for `C[C@H]1CN([C@@H](C)CO)C(=O)CCCn2nncc2CO[C@H]1CN(C)S(=O)(=O)c1ccc(-n2cccn2)cc1`?
DT40 TDP1 CPT: inactive; ClpP mod: inactive; D3 antag: inactive; DT40 TDP1 no CPT: inactive; DRD3 agonist: inactive; IL-1B inflam inh: inactive

How did CC(CC(=O)c1cccs1)CC(=O)c1cccs1 do in these assays?
DT40 TDP1 CPT: inactive; ClpP mod: inactive; D3 antag: inactive; DT40 TDP1 no CPT: inactive; DRD3 agonist: inactive; IL-1B inflam inh: inactive

How did OC[C@@H]1CN(Cc2ccc(-c3ccccc3)cc2)C[C@H](n2cnc3c(NCc4ccc(F)cc4)ncnc32)O1 do in these assays?
DT40 TDP1 CPT: 4.1µM; ClpP mod: inactive; D3 antag: inactive; DT40 TDP1 no CPT: 3.7µM; DRD3 agonist: inactive; IL-1B inflam inh: inactive

How did Cc1c(Cl)cccc1NC(=O)CSc1nc(=O)[nH]c2c1CCCC2 do in these assays?
DT40 TDP1 CPT: 20.6µM; ClpP mod: inactive; DT40 TDP1 no CPT: 20.6µM; DRD3 agonist: inactive

What do the screens show for `Cc1ccc(OCCCN2CCOCC2)cc1`?
DT40 TDP1 CPT: inactive; D3 antag: inconclusive; DT40 TDP1 no CPT: inactive; DRD3 agonist: inactive; IL-1B inflam inh: inactive

How did CCN1CCCC1CN(Cc1cc2ccc(C)cc2[nH]c1=O)C(=S)Nc1ccccc1OC (centres undefined) do in these assays?
DT40 TDP1 CPT: inconclusive; ClpP mod: inactive; D3 antag: inconclusive; DT40 TDP1 no CPT: 21µM; DRD3 agonist: inactive; IL-1B inflam inh: inactive

Results for COc1ccc(C(=S)Nc2ccc(C)cc2)cc1 ?
DT40 TDP1 CPT: inactive; ClpP mod: inactive; D3 antag: -67; DT40 TDP1 no CPT: inactive; DRD3 agonist: inactive; IL-1B inflam inh: inactive

How did Cc1noc(C)c1-c1ccc2ncnc(N3CCC(C(=O)O)CC3)c2c1 do in these assays?
DT40 TDP1 CPT: inconclusive; DT40 TDP1 no CPT: inactive

What do the screens show for `COc1ccc(C2CC(c3ccc4ccccc4c3)=NN2C(=O)CNC2CCCCC2)cc1` (centres undefined)?
DT40 TDP1 CPT: 14.6µM; ClpP mod: inactive; D3 antag: inactive; DT40 TDP1 no CPT: 13µM; DRD3 agonist: inactive; IL-1B inflam inh: -50.9

How did CCc1ccc(C(=O)CC2(O)C(=O)N(CCc3ccccc3)c3ccc(Cl)cc32)cc1 (centres undefined) do in these assays?
DT40 TDP1 CPT: 18.4µM; ClpP mod: inactive; DT40 TDP1 no CPT: 16.4µM; DRD3 agonist: inactive

What do the screens show for `Cc1cccc(OCC(=O)N(Cc2ccc(C)o2)C2CCS(=O)(=O)C2)c1` (centres undefined)?
DT40 TDP1 CPT: inactive; ClpP mod: inactive; D3 antag: inactive; DT40 TDP1 no CPT: inactive; DRD3 agonist: inactive; IL-1B inflam inh: inactive

Results for CCCOc1ccc(OCCOCCN2CCc3ccccc3C2)cc1 ?
DT40 TDP1 CPT: inconclusive; ClpP mod: inactive; D3 antag: -70; DT40 TDP1 no CPT: inconclusive; DRD3 agonist: inactive; IL-1B inflam inh: inactive

What do the screens show for `CSc1nc(NC(C)(C)C)nc(N2CCOCC2)n1`?
DT40 TDP1 CPT: inconclusive; ClpP mod: inactive; D3 antag: inactive; DT40 TDP1 no CPT: inconclusive; DRD3 agonist: inactive; IL-1B inflam inh: inactive

What do the screens show for `COc1ccccc1CNC(=O)Cn1cc2c(n1)-c1c(oc(C(=O)N3CCOCC3)c1C)CC2`?
DT40 TDP1 CPT: inconclusive; ClpP mod: inactive; DT40 TDP1 no CPT: 23.1µM; DRD3 agonist: inactive

How did Clc1cccc(Cc2c(-c3cccc(Br)c3)nc3ccc(Cl)cn23)c1 do in these assays?
DT40 TDP1 CPT: inconclusive; ClpP mod: inactive; D3 antag: inactive; DT40 TDP1 no CPT: inconclusive; DRD3 agonist: inactive; IL-1B inflam inh: inactive

What do the screens show for `CCc1nnc2c3ccccc3nc(Nc3cc(C)cc(C)c3)n12`?
DT40 TDP1 CPT: 6.51µM; ClpP mod: inactive; DT40 TDP1 no CPT: 3.66µM; DRD3 agonist: inactive

How did COc1cc(NC(=O)CCN2CCN(Cc3ccccc3)CC2)cc(OC)c1 do in these assays?
DT40 TDP1 CPT: inactive; ClpP mod: inactive; D3 antag: -54; DT40 TDP1 no CPT: inconclusive; DRD3 agonist: inactive; IL-1B inflam inh: inactive
